Results on 13 compounds are retold here after PubChem BioAssay (NCI).

This is part of a sample that, as a whole, favours compounds with a hit. Of some 83,000 tested, about 20% had one in any assay.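 Each cell line was grown in a 96-well plate and treated with one concentration of compound for 48 hours. Values below 10 were considered active.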 A number with no mark means an inactive call. Calls of active or inactive are those of the source.

Among the test systems are SK-MEL-2 melanoma; EKVX NSCLC; SN12C renal; UO-31 renal; TK-10 renal; ACHN renal; CAKI-1 renal; A498 renal; CCRF-CEM leukemia; MOLT-4 leukemia.
Assay in all cases: NCI-60 one-dose screen, 48 h (100 = growth as untreated, 0 = no growth, -100 = all killed)
Common to all, as to details: 10 µM unless noted

For `CN(C)Cc1ccc[nH]1`, the growth with SK-MEL-2 melanoma was 93.5%; with EKVX NSCLC it was 90.4%; in the assay with SN12C renal, 70.4%; in the assay with UO-31 renal, 88.9%; in the assay with TK-10 renal it was 131%; in the assay with ACHN renal, 101%. In addition, the growth with CAKI-1 renal was 81.8%; in the assay on A498 renal, 76.8%; in the assay on CCRF-CEM leukemia, 118%; with MOLT-4 leukemia, 107%.
Regarding `O=C(N/N=C\c1cc(Cl)ccc1O)N/N=C/c1cc(Cl)ccc1O`, the growth was 70.6% in the assay on SK-MEL-2 melanoma; 69.4% in the assay on EKVX NSCLC; 66.8% in the assay with SN12C renal; 17.3% in the assay with UO-31 renal; 55.4% in the assay on TK-10 renal; 27.5% in the assay with ACHN renal. For the same compound, the growth is 60.2% in the assay with CAKI-1 renal, 80.3% in the assay on A498 renal, 27.4% in the assay with CCRF-CEM leukemia and 43.2% with MOLT-4 leukemia.
In the case of `O=C(Nc1cccnc1)c1ccc2ccc3ccc(C(=O)Nc4cccnc4)nc3c2n1`, the growth with SK-MEL-2 melanoma is 25.8%; with EKVX NSCLC, 54.4%; in the assay on SN12C renal, 32.4%; in the assay with UO-31 renal, 36.3%; in the assay on TK-10 renal it was 37.1%; with ACHN renal, 23.3%. Also, the growth is 10.7% with CAKI-1 renal, -39.1% (active) in the assay on A498 renal, 28.5% in the assay with CCRF-CEM leukemia and 32.1% in the assay on MOLT-4 leukemia.
Consider `Cc1nc(Cl)cc(N(c2cc(Cl)nc(C)n2)c2ncc(C(=O)Nc3c(C)cccc3Cl)s2)n1`, for which the growth in the assay with SK-MEL-2 melanoma was 87.4%; in the assay on EKVX NSCLC it was 84.7%; in the assay on SN12C renal, 37.5%; with UO-31 renal, 24.8%; with TK-10 renal it was 36.7%; in the assay on ACHN renal, 14.1%. Moreover, the growth is 4% (active) with CAKI-1 renal, 35.6% in the assay on A498 renal, 53.7% in the assay on CCRF-CEM leukemia and 40.6% with MOLT-4 leukemia.
For `COc1cc2c(cc1OCCCCCOc1ccc(-n3c(C)nc4ccccc4c3=O)cc1)N=C[C@@H]1CCCN1C2=O`, the growth in the assay on SK-MEL-2 melanoma is -8.38% (active); with EKVX NSCLC it was -26.5% (active); in the assay on SN12C renal, 12.7%; in the assay on UO-31 renal it was 2.91% (active); in the assay on TK-10 renal, -28.2% (active); with ACHN renal it was 9.23% (active). Further, the growth in the assay on CAKI-1 renal is 4.3% (active); in the assay with A498 renal it was -71.9% (active); in the assay with CCRF-CEM leukemia it was -38.3% (active); in the assay on MOLT-4 leukemia, -31.2% (active).
As to `COc1ccc2nc3c(cc2c1)C(=O)CC(c1ccccc1)C3` (stereo not given), the growth in the assay on SK-MEL-2 melanoma is 70%; in the assay with EKVX NSCLC it was 44.5%; in the assay with SN12C renal, 40.7%; in the assay on UO-31 renal, 34.5%; in the assay on TK-10 renal it was 64%; with ACHN renal, 43.9%. The growth in the assay with CAKI-1 renal was 31.3%; in the assay with A498 renal it was -13.5% (active); in the assay with CCRF-CEM leukemia it was 10.7%; in the assay on MOLT-4 leukemia, 17.8%.
With `COc1cc2c(=O)[nH]c3cc([N+](=O)[O-])ccc3c2cc1[N+](=O)[O-]`, the growth is 86.1% in the assay with SK-MEL-2 melanoma; 48.3% in the assay on EKVX NSCLC; 52.6% with SN12C renal; 19.6% with UO-31 renal; 52.1% in the assay on TK-10 renal; 21.8% in the assay on ACHN renal. In addition, the growth in the assay with CAKI-1 renal is 45.7%; in the assay with A498 renal it was -2.09% (active); in the assay with CCRF-CEM leukemia, 46.5%; with MOLT-4 leukemia, 9.72% (active).
Take `C=C(C)[C@@H]1CC[C@]2(C(=O)OC)CC[C@]3(C)[C@H](CC[C@@H]4[C@@]5(C)CC/C(=N\OCCC(=NCCC#N)NOCCC#N)C(C)(C)[C@@H]5CC[C@]43C)[C@@H]12`: the growth is 36.2% [100 µM] with SK-MEL-2 melanoma; 53.1% [100 µM] in the assay on EKVX NSCLC; -71.9% [100 µM] (active) with SN12C renal; 19% [100 µM] in the assay on UO-31 renal; 37.9% [100 µM] in the assay with TK-10 renal; 13.9% [100 µM] in the assay with ACHN renal. Moreover, the growth in the assay with CAKI-1 renal is 18.5% [100 µM]; in the assay with A498 renal, -0.384% [100 µM] (active); in the assay on CCRF-CEM leukemia, 7.42% [100 µM] (active); in the assay with MOLT-4 leukemia it was -26.8% [100 µM] (active).
Turning to `O=C1CC(C(F)(F)F)Cc2nc3ccc(Br)cc3cc21` (stereo not given), the growth is 107% in the assay on SK-MEL-2 melanoma; 81% in the assay with EKVX NSCLC; 85.8% in the assay on SN12C renal; 59.7% in the assay on UO-31 renal; 145% in the assay with TK-10 renal; 91.5% with ACHN renal. In addition, the growth is 75.5% in the assay with CAKI-1 renal, 49.7% in the assay on A498 renal, 98.1% in the assay with CCRF-CEM leukemia and 77.8% in the assay with MOLT-4 leukemia.
Take `CC(C)c1ccc(C(=O)Nc2sc3c(c2C#N)CCC(=O)C3)cc1`: the growth in the assay with SK-MEL-2 melanoma was -20.1% (active); in the assay on EKVX NSCLC, 7.96% (active); with SN12C renal, 4.66% (active); in the assay with UO-31 renal, -97% (active); with TK-10 renal, 0.974% (active); in the assay on ACHN renal it was -90.5% (active). The growth was -44.3% (active) with CAKI-1 renal, 24.6% with A498 renal, 1.37% (active) with CCRF-CEM leukemia and 0.0788% (active) with MOLT-4 leukemia.
Consider `COc1cc(/C=C/C(=O)/C=C/c2ccc(-n3ccnc3)cc2)ccc1O`, for which the growth was 106% in the assay on SK-MEL-2 melanoma; 97.9% with EKVX NSCLC; 76.6% in the assay with SN12C renal; -25.7% (active) in the assay with UO-31 renal; 101% in the assay with TK-10 renal; 48.3% in the assay with ACHN renal. For the same compound, the growth is 91.5% with CAKI-1 renal, 96.8% in the assay on A498 renal, 37.1% with CCRF-CEM leukemia and 33.4% in the assay with MOLT-4 leukemia.
Consider `CC1(C)CC[C@]2(C(=O)O)CC[C@]3(C)[C@H](CC[C@@H]4[C@@]5(C)CCC(=O)C(C)(C)[C@@H]5CC[C@]43C)[C@H]2[C@H]1OC(=O)C(F)(F)F`, for which the growth is -71.8% [100 µM] (active) in the assay on SK-MEL-2 melanoma; -69.6% [100 µM] (active) in the assay with EKVX NSCLC; -82.1% [100 µM] (active) with SN12C renal; -96.4% [100 µM] (active) in the assay on UO-31 renal; -84.1% [100 µM] (active) with TK-10 renal; -94.1% [100 µM] (active) in the assay on ACHN renal. Moreover, the growth in the assay on CAKI-1 renal is -71.2% [100 µM] (active); in the assay on A498 renal, -81.2% [100 µM] (active); in the assay with CCRF-CEM leukemia it was -25% [100 µM] (active); in the assay with MOLT-4 leukemia, -26.4% [100 µM] (active).
On to `CCN(CC)CCCNCc1cc(-c2ccccc2)nc2ccccc12`, for which the growth in the assay on SK-MEL-2 melanoma was 109%; in the assay on EKVX NSCLC, 93.7%; with SN12C renal it was 48%; in the assay on UO-31 renal it was 23.7%; in the assay on TK-10 renal it was 46.8%; in the assay with ACHN renal, 101%. The growth in the assay with CAKI-1 renal was 100%; in the assay on A498 renal it was 75.2%; with CCRF-CEM leukemia, 11.8%; in the assay with MOLT-4 leukemia, 8.2% (active).
